Hit rate of the full screen: of about 1,300 compounds, about 240 (18%) were called active. Another 8% or so got no clear call; they are omitted. No rule for the calls is given here. These entries were drawn from the full list. Measured potencies and affinities stand elsewhere.
assay: HepG2 cell cytotoxicity, dose response, cytotoxicity control, cherry-picked samples (AID 1159577); settings: HepG2 cytotoxicity counterscreen, plate reader; series mostly up to 19.5 µM; activity change, negative = cytotoxicity: at the top concentration;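 also: 0% = neutral control wells and -100% = positive control wells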

SMILES	activity change, negative = cytotoxicity
CCCNC(=O)N1[C@H](C#N)[C@H](c2ccc(-c3cccnc3)cc2)[C@H]1CO	15.7% (inactive)
COc1ccc2c3c([nH]c2c1)[C@@H](CO)N(Cc1ccccc1)CC31CCN(C(=O)c2cccnc2)CC1	1% (inactive)
CS(=O)(=O)N1[C@H](C#N)[C@H](c2ccccc2-c2ccccc2)[C@H]1CO	-3.69% [at 18 µM] (inactive)
Cc1ccc(S(=O)(=O)N(C)C[C@H]2Oc3ccc(NC(=O)c4ccncc4)cc3C(=O)N([C@@H](C)CO)C[C@@H]2C)cc1	0.724% [at 21 µM] (inactive)
CO[C@H]1CN(C)C(=O)c2cc(NC(C)=O)ccc2OC[C@H](C)N(Cc2ccncc2)C[C@@H]1C	9.85% (inactive)
N#Cc1ccc(-c2ccc(C3[C@@H]4CN(C(=O)C5CC5)C[C@H]3N4)cc2)cc1 (stereo partly specified)	5.83% (inactive)
C[C@H]1CN([C@@H](C)CO)C(=O)c2ccccc2-c2ccccc2CO[C@@H]1CN(C)C(=O)Nc1ccc(-c2ccccc2)cc1	-2.44% (inactive)
COc1ccc2c3c([nH]c2c1)[C@@H](CO)N(Cc1ccccc1F)CC31CCN(C(=O)C2CCOCC2)CC1	-8.2% (inactive)
Cc1ccc(S(=O)(=O)N(C)C[C@@H]2OCc3ccccc3-c3c(n(C)c4ccccc34)C(=O)N([C@H](C)CO)C[C@@H]2C)cc1	-6.32% [at 21 µM] (inactive)
Cc1ccccc1S(=O)(=O)N(C)C[C@@H]1OCc2ccccc2-c2c(n(C)c3ccccc23)C(=O)N([C@@H](C)CO)C[C@@H]1C	-1.58% (inactive)
COCC(=O)N1CC2(C1)CN(Cc1ccccc1F)[C@H](CO)c1[nH]c3cc(OC)ccc3c12	12.4% (inactive)
CN(C)CC(=O)Nc1ccc2c(c1)[C@@H]1C[C@H](CC(=O)N3CCOCC3)O[C@@H](CO)[C@@H]1O2	-0.683% (inactive)
N#Cc1ccc(-c2ccc([C@@H]3[C@@H]4CN(S(=O)(=O)Cc5ccccc5)C[C@H]3N4)cc2)cc1	-19.3% (inactive)
N#Cc1ccc(-c2ccc([C@@H]3[C@@H]4CN(Cc5cocn5)C[C@H]3N4)cc2)cc1	-18.2% [at 21 µM] (inactive)
N#Cc1ccc(-c2ccc([C@@H]3[C@@H](CO)N4C(=O)CN(C(=O)C5CCC5)C[C@@H]34)cc2)cc1	10.7% (inactive)
CCCC#Cc1ccc2c(c1)O[C@H](CN(C)C(=O)c1ccccc1F)[C@@H](C)CN([C@H](C)CO)S2(=O)=O	16% (inactive)
C/C=C/c1ccc2c(c1)[C@@H]1[C@@H](CCN1S(=O)(=O)c1ccccc1C)[C@H](CO)N2	0.386% (inactive)
COc1cccc(CNC(=O)c2cc3c(c(-c4cccc(-c5ccncc5)c4)n2)[C@@H](CCO)N([S@](=O)C(C)(C)C)C3)c1	-14.9% (inactive)
C[C@H]1CN([C@@H](C)CO)S(=O)(=O)c2ccc(C#Cc3ccccc3F)cc2O[C@H]1CN(C)C(=O)c1ccc2c(c1)OCO2	26.1% (inactive)
CCCNC(=O)c1cc2c(c(-c3cccc(-c4cc5ccccc5o4)c3)n1)[C@H](CCO)N(C(=O)NC(C)C)C2	26.5% (inactive)
O=C(c1ccccc1F)N1CC(=O)N2[C@H](C1)[C@@H](c1ccc(-c3ccc(F)cc3)cc1)[C@@H]2CO	-5.85% (inactive)
C/C=C/c1ccc([C@H]2[C@@H](CO)N(CC3CCCC3)C23CN(C(=O)CC2CC2)C3)cc1	-13.4% (inactive)
COc1ccccc1-c1ccc([C@@H]2[C@@H](C#N)N[C@@H]2CO)cc1	1.31% (inactive)
Cc1ccccc1S(=O)(=O)N1C[C@@H]2N[C@H](C1)C2c1ccc(-c2ccc(C#N)cc2)cc1 (stereo partly specified)	-10.4% (inactive)

SMILES	activity change, negative = cytotoxicity
COc1cccc(CN2[C@@H]3CNC[C@H]2[C@H]3c2ccc(-c3ccccc3OC)cc2)c1	-3.18% (inactive)
COc1ccccc1CN1C[C@@H]2N[C@H](C1)C2c1ccc(-c2ccncc2)cc1 (stereo partly specified)	-9.04% [at 21 µM] (inactive)
CCCC(=O)N1CCC2(CC1)CN(Cc1cccnc1)[C@@H](CO)c1[nH]c3cc(OC)ccc3c12	19.9% (inactive)
CCC(=O)N1CC2(C1)CN(S(=O)(=O)c1ccccc1)[C@@H](CO)c1[nH]c3cc(OC)ccc3c12	23.6% (inactive)
CS(=O)(=O)N1[C@H](C#N)[C@H](c2ccccc2-c2ccc(F)cc2)[C@H]1CO	0.806% [at 21 µM] (inactive)
COc1ccc(S(=O)(=O)Nc2ccc3c(c2)CC(=O)N([C@H](C)CO)C[C@H](C)[C@H](CN(C)S(=O)(=O)c2ccc(C)cc2)O3)cc1	5.57% (inactive)
N#C[C@@H]1[C@H](c2ccccc2C2=CCCCC2)[C@@H](CO)N1C(=O)c1cccc(F)c1	-10.4% [at 21 µM] (inactive)
COc1ccc(-c2ccc(C3[C@H]4CNC[C@@H]3N4C(=O)Nc3ccc(C(F)(F)F)cc3)cc2)cc1 (stereo partly specified)	7.31% (inactive)
O=C(Nc1ccc(C(F)(F)F)cc1)N1C[C@@H]2N[C@H](C1)C2c1ccc(-c2cccnc2)cc1 (stereo partly specified)	23.2% (inactive)
COc1cccc(-c2ccc(C3[C@@H]4CN(C(=O)C5CC5)C[C@H]3N4)cc2)c1 (stereo partly specified)	-2.61% (inactive)
O=C(c1cnccn1)N1CC(=O)N2[C@@H](CO)[C@@H](c3ccc(C#CCc4ccccc4)cc3)[C@@H]2C1	5.35% (inactive)
CCC(=O)N1CC2(C1)CN(Cc1cc(F)ccc1F)[C@H](CO)c1[nH]c3cc(OC)ccc3c12	-5.03% (inactive)
CC(C)(C)[S@@](=O)N1Cc2cc(C(=O)N3CCc4ccccc4C3)nc(-c3cccc(-c4ccncc4)c3)c2[C@H]1CCO	14% (inactive)
C[C@H]1CN([C@@H](C)CO)C(=O)CCCn2nncc2CO[C@H]1CN(C)C(=O)Nc1ccc(N2CCCCC2)cc1	4.08% (inactive)
C[C@@H]1CN([C@H](C)CO)C(=O)c2cc(/C=C/c3ccccc3)cnc2O[C@H]1CN(C)C(=O)NC1CCCCC1	-16.2% (inactive)
CN(C)CC#Cc1ccc([C@@H]2[C@H](CO)N3C(=O)CN(C(=O)Cc4cccnc4)C[C@@H]23)cc1	-5.53% (inactive)
COCC(=O)Nc1ccc2c(c1)C(=O)N(C)C[C@H](OC)[C@H](C)CN(Cc1cccc(F)c1)[C@@H](C)CO2	6.07% (inactive)
C[C@@H]1CN([C@H](C)CO)C(=O)c2cccc(NC(=O)c3nc4ccccc4s3)c2O[C@H]1CN(C)C(=O)Nc1ccc(C(F)(F)F)cc1	24.7% (inactive)
CCCNC(=O)N1CCC2(CC1)CN(Cc1ccc(F)cc1)[C@@H](CO)c1[nH]c3cc(OC)ccc3c12	12% (inactive)
CO[C@@H]1CN(C)C(=O)c2ccc(NC(=O)c3nc4ccccc4s3)cc2OC[C@@H](C)N(Cc2ccccc2)C[C@H]1C	19.9% (inactive)
COc1cc(CN2[C@@H]3CNC[C@H]2C3c2ccc(-c3ccccc3)cc2)cc(OC)c1 (stereo partly specified)	-27.9% [at 21 µM] (inactive)
COc1ccc(-c2ccc(C3[C@H]4CNC[C@@H]3N4S(=O)(=O)c3cccc(OC)c3)cc2)cc1 (stereo partly specified)	5.57% (inactive)
CCC(=O)N1CC2(C1)CN(Cc1cccc(Cl)c1)[C@H](CO)c1[nH]c3cc(OC)ccc3c12	-13% (inactive)
C[C@@H]1CN([C@H](C)CO)C(=O)c2cccc(NS(=O)(=O)c3cccs3)c2O[C@H]1CN(C)Cc1ccc(C(F)(F)F)cc1	0.28% (inactive)

SMILES	activity change, negative = cytotoxicity
COc1ccc(C#Cc2ccc3c(c2)O[C@H](CN(C)C(=O)Nc2cccc(OC)c2)[C@H](C)CN([C@@H](C)CO)S3(=O)=O)cc1	4.51% (inactive)
CC(C)(C)[S@](=O)N1Cc2cc(C(=O)NC3CCC3)nc(-c3cccc(Br)c3)c2[C@@H]1CCO	15.7% (inactive)
COc1ccc(S(=O)(=O)N(C)C[C@@H]2OCc3ccccc3-c3c(n(C)c4ccccc34)C(=O)N([C@@H](C)CO)C[C@@H]2C)cc1	3.28% (inactive)
COc1ccc2c3c(n(C)c2c1)[C@H](CO)N(C(=O)c1cccc(F)c1)CC31CN(C(=O)c2cccc(F)c2)C1	38.5% (inactive)
CO[C@@H]1CN(C)C(=O)c2ccc(NC(=O)c3cc(C)on3)cc2OC[C@@H](C)N(S(=O)(=O)c2cccc(C)c2)C[C@H]1C	-12.2% (inactive)
CCC(=O)N1CCC2(CC1)CN(Cc1cccc(OC)c1)[C@@H](CO)c1[nH]c3cc(OC)ccc3c12	-21.1% (inactive)
C[C@@H]1CN([C@H](C)CO)C(=O)c2c(c3ccccc3n2C)-c2ccccc2CO[C@@H]1CN(C)C(=O)c1cc(Cl)cc(Cl)c1	1.08% (inactive)
COc1ccc(CN2C[C@H](C)[C@@H](OC)CN(C)C(=O)c3cc(NC(=O)c4nc5ccccc5s4)ccc3OC[C@@H]2C)cc1	-2.87% (inactive)
CCCNC(=O)Nc1ccc2c(c1)C(=O)N(C)C[C@H](OC)[C@@H](C)CN(C(=O)C1CCOCC1)[C@@H](C)CO2	0.908% (inactive)
C/C=C/c1ccc2c(c1)[C@H]1[C@H](CCN1S(=O)(=O)c1cccc(F)c1)[C@@H](CO)N2	-18.7% (inactive)
C/C=C/c1ccc2c(c1)[C@H]1[C@H](CCN1C(=O)c1ccc3c(c1)OCO3)[C@H](CO)N2	17.9% (inactive)
C/C=C/c1ccc(C2[C@H]3CNC[C@@H]2N3Cc2cc(F)ccc2F)cc1 (stereo partly specified)	-9.53% (inactive)
C[C@@H]1CN([C@@H](C)CO)S(=O)(=O)c2ccc(/C=C/c3ccccc3)cc2O[C@H]1CN(C)C(=O)c1ccc2c(c1)OCO2	-5.77% (inactive)
C[C@@H]1CN([C@@H](C)CO)C(=O)c2cc(NC(=O)Nc3ccccc3)ccc2O[C@@H]1CN(C)C(=O)Nc1cccc2ccccc12	0.484% (inactive)
COc1ccc2c3c([nH]c2c1)[C@@H](CO)N(Cc1ccccc1Cl)CC31CCN(C(=O)C2CC2)CC1	5.31% (inactive)
CCC(=O)N1CC2(C1)CN(Cc1ccc(Cl)cc1)[C@@H](CO)c1[nH]c3cc(OC)ccc3c12	-17.8% (inactive)
C/C=C/c1ccc2c(c1)[C@H]1[C@H](CCN1S(=O)(=O)c1ccccc1C)[C@@H](CO)N2	2.08% (inactive)
CO[C@@H]1CN(C)C(=O)c2cc(NC(C)=O)ccc2OC[C@@H](C)N(C(=O)Cc2cccnc2)C[C@H]1C	-3.07% (inactive)
O=C(C[C@H]1C[C@@H]2c3cc(NC(=O)Nc4ccccc4)ccc3O[C@@H]2[C@H](CO)O1)NCc1ccccc1	-19.7% (inactive)
CCCN1[C@H](CO)[C@H](c2ccc(C3=CCCC3)cc2)[C@H]1CN(C(C)=O)C1CCCC1	4.65% (inactive)
CN(C)CC(=O)N1[C@H](CO)[C@H](c2ccc(-c3cccc(C(=O)N(C)C)c3)cc2)[C@@H]1C#N	9.58% (inactive)
CCC(=O)N1[C@H](CO)[C@H](c2ccccc2)[C@@H]1CN(CC)C(=O)c1cccc(F)c1	6.38% (inactive)
C[C@@H]1CN([C@H](C)CO)S(=O)(=O)c2ccc(C3=CCCCC3)cc2O[C@H]1CN(C)C(=O)Cc1ccncc1	18% (inactive)

— PubChem BioAssay AID1159577 (Broad Institute, 2015)
